Source: PubChem BioAssay (National Center for Advancing Translational Sciences (NCATS))
Tb PYK inh: qHTS of Trypanosoma Brucei Inhibitors. 0.12% of 410,000 active. TbPYK enzyme, Kinase-Glo Plus ATP luminescence, 45 min. Potency, µM (series often up to 76.8 µM), for inactives: top-dose activity, negative = inhibition, usual class: inhibitors. pyruvate kinase (Trypanosoma brucei), Q57TT1; also: % is scaled to controls: 0 for no effect and ±100 for the full control effect; nearly all actives have a fitted effect of over 50% in size
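Enzyme and substrate buffer are dispensed first and compound is pin-transferred. ADP at 130 uM final then starts the reaction, which runs 45 min at room temperature. Detection reagent is added for 10 min before luminescence is imaged.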
Giardia FBPA inh: qHTS Assay for Inhibitors of Fructose-1,6-bisphosphate Aldolase from Giardia Lamblia | AID 2451, 2010 | Potency, µM (doses to about 59.6 µM), for the others: at the top dose activity, negative = inhibition, hits mostly inhibitors | 0.71% of 290,000 active | purified Giardia FBPA | A8B2U2; also: % is scaled to controls: 0 for no effect and ±100 for the full control effect; nearly all actives have a fitted effect of over 55% in size
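Giardia FBPA (40 nM reagent) was preincubated 10 min at RT with compound (up to 57.5 uM final), then substrate plus GAPDH/TPI/NAD/arsenate coupling system with diaphorase/resazurin was added; resorufin fluorescence (525/598 nm) was read after 20 min.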
LmPK inhibitor: qHTS Assay for Inhibitors of Leishmania Mexicana Pyruvate Kinase (LmPK) | Q27686 | 0.37% of 290,000 active | Potency, µM (top dose mostly 57.5 µM), inactives show top-dose activity change, negative = inhibition, hits mostly inhibitors | purified LmPK, Kinase-Glo ATP luminescence, 1 h; also: % is scaled to controls: 0 for no effect and ±100 for the full control effect
Target sequence (Q27686 whole entry, looked up): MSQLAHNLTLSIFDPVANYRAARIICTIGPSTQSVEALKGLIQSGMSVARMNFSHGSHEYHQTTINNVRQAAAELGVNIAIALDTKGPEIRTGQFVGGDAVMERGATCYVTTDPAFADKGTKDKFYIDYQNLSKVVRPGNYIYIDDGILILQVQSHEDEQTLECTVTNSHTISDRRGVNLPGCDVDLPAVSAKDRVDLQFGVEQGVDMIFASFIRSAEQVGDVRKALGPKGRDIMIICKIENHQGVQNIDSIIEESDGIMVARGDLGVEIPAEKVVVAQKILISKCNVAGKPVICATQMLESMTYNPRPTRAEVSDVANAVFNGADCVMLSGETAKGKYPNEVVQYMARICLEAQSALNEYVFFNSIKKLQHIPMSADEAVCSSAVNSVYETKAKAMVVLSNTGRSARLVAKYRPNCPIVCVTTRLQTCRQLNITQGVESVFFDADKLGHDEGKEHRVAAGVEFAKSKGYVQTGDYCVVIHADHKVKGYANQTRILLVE
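In 50 mM imidazole pH 7.2 with 7 mM MgCl2, LmPK (0.1 nM) turned over PEP (0.5 mM) and ADP (0.1 mM) for 1 h at room temperature. Luciferase read-out of ATP.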
RE007 growth inh: qHTS Assay for Inhibitors of the HIV-1 protein Vpr; S. pombe RE007 Vpr strain, BacTiter-Glo ATP luminescence, 24 h; Potency, µM (titrated, usually from 92.2 µM), for inactives: top-dose activity change, negative = less growth, actives largely listed as inhibitors; AID 651644, 2012; 0.21% of 360,000 active; active = well fitted falling curve with a large enough effect; inconclusive = small, poorly fitted or top-dose-only effect; inactive = no such curve, though single readings can be large or run the other way; also: % is scaled to controls: 0 for no effect and ±100 for the full control effect; nearly all actives have a fitted effect of over 50% in size
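Fission yeast RE007 carrying one integrated HIV-1 vpr copy, seeded at OD 0.01 in PMG+AL medium with 23 nL pinned compound. Grown 24 h at 30 degrees; viability read by BacTiter-Glo luminescence after 5 min.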
SARS PLpro yeast: qHTS of Yeast-based Assay for SARS-CoV PLP | S. cerevisiae expressing SARS-CoV PLpro, growth rescue | Potency, µM (top dose mostly 32.9 µM), inactives show top-dose activity, positive = growth rescue, most hits filed as activators | 0.19% of 330,000 active; calls by dose curve; also: 0% is about no effect; nearly all actives have a fitted effect of over 55% in size
Active calls of the source: *; ? = inconclusive; / = no result given; ! = not confirmed by another sample; [ ] = dose if it differs, or a comment. An excerpt weighted towards active compounds, which were near 1.1% of everything screened. Unless noted, calls follow the shape of the dose curve; as a rule, active = well fitted curve in the direction sought with a large enough effect; inconclusive = small, poorly fitted or top-dose-only effect, or another doubt; inactive = no such curve, though single readings can be large; an effect the other way counts as inactive or inconclusive. Potency is read from the fitted curve at half-maximal effect.

SMILES | Tb PYK inh | Giardia FBPA inh | LmPK inhibitor | RE007 growth inh | SARS PLpro yeast
COc1ccc(-n2ncc3c(N4CCCCC4)ncnc32)cc1 | -11.3% | -4.0% | 15.8µM* | -8.1% | -14.8%
CCOC(=O)c1c(C)oc2c1c(C(c1ccncc1)N1CCOCC1)c(O)c1ccccc12 (stereo unspecified) | -11.9% | ? | -2.1% | 39.8µM* | -37.5%
Cc1cc(O)c(C(C)C)cc1N=Cc1ccccc1O | -21.5% | 3.54µM* | 2.7% | 11.3% | -0.9%
O=S(=O)(c1cccc(Cl)c1)c1nnn2c1nc(NC1CCCCCC1)c1sccc12 | -3.4% | / | / | / | /
Cc1ccn2c(NCc3ccc4c(c3)OCO4)c(-c3ccc(O)cc3)nc2c1 | -8.2% | 0.8% | 6.4% | -2.8% | 7.94µM*
CC1(C)OC(=O)C(=CNc2cccc(O)c2)C(=O)O1 | -3.5% | -2.0% | -4.2% | 1.6% | 2.5%
c1ccc(Oc2nc(NC3CCCCC3)c3[nH]cnc3n2)cc1 | / | 15.8µM* | / | / | /
CN(C)c1ccnc2sc(C(=O)c3ccc(Br)cc3)c(N)c12 | 1.6% | -5.5% | 4.6% | 11.4% | 0.9%
O=C1CC(N2CCSCC2)C(=O)N1c1cccc(Br)c1 (stereo unspecified) | -22.5% | 0.1% | 2.3% | 31.6µM* | -17.8%
S=C(Nc1ccc(Cl)cc1)Nc1cccc2cnccc12 | -10.5% | 1.58µM* | -0.3% | -19.4% | -98.0%
COC(=O)c1ccc(NC(=O)CSc2nc(=O)[nH]c3c2CCCC3)cc1 | 4.8% | / | / | / | /
Cc1ccc(N/C=C/C(=O)c2cccs2)cc1 | -18.3% | -10.6% | 15.8µM* | 1.4% | -1.2%
CC(C)(S)C(=O)NC(CS)C(=O)O (stereo unspecified) | -0.1% | / | / | / | /
COc1cc(C(=O)Nc2ccc(O)cc2)ccc1OC(C)=O | 0.2% | -1.0% | ? | 0.9% | -3.3%
COC(=O)[C@H](COC(C)(C)C)NC(=O)O[C@@H]1Cc2cc(OC)ccc2O[C@H]1c1cccc(OC)c1 | / | -5.5% | / | / | /
COc1cc(OC)c(NC(=O)Cn2nc(C)n3cccc3c2=O)cc1Cl | -6.6% | / | / | / | /
COc1cccc(NC(=O)C2CC(=O)n3cnnc3S2)c1 (stereo unspecified) | -7.9% | ? | 4.8% | 35.5µM* | -28.7%
O=C1CC(N2CCCN(C3CC(=O)N(c4ccc(F)cc4)C3=O)CC2)C(=O)N1c1ccc(F)cc1 (stereo unspecified) | -9.2% | -0.8% | -1.2% | 4.47µM* | -12.0%
NC1(C(=O)O)CC(C(=O)O)C1 (stereo unspecified) | / | 5.61µM*! | / | / | /
O=C(NC(=S)NCc1cccnc1)c1ccccc1 | 5.1% | 1.0% | 0.3% | 7.8% | 5.7%
CCCCn1c(C23CC4CC(CC(C4)C2)C3)n[nH]c1=S | 6.31µM* | 12.4% | -15.4% | 8.2% | ?
C[CH2][Hg][S]c1ccccc1C(=O)O | 11.2µM* | 12.6µM* | / | -21.0% | /
Cc1nn(-c2ccc(N3CCCCC3)nn2)c(C)c1CCC(=O)NCc1ccccc1 | -0.1% | / | / | / | /
COc1cc(/C=N/n2c(C3CCCCC3)n[nH]c2=S)cc(Br)c1O | 7.94µM* | -4.5% | -25.8% | 3.9% | -1.8%
N#C/C(=C/c1cc[nH]c1)C(N)=S | -3.0% | -13.6% | -6.7% | 1.3% | 2.5%
SMILES | Tb PYK inh | Giardia FBPA inh | LmPK inhibitor | RE007 growth inh | SARS PLpro yeast
CN(C)S(=O)(=O)c1ccc(C(=O)N2CCN=C2SCc2cccnc2)cc1 | -0.3% | -0.4% | 6.7% | -21.3% | 20µM*
O=[N+]([O-])c1cc(-c2ncccn2)c([N+](=O)[O-])s1 | -26.5% | 15.8µM* | -14.5% | ? | -127.1%
Oc1ccc(COC2CCCC2)c2cccnc12 | / | / | / | / | -2.2%
COc1ccc(S(=O)(=O)Nc2cc(SCC(=O)O)c(O)c3ccccc23)cc1 | ? | 7.94µM* | ? | -25.7% | -10.5%
C[C@@]1(C(=O)O)NCCc2cc(O)c(O)cc21 | / | 12.6µM* | / | / | /
Cc1csc(NC(=O)c2ccoc2C)n1 | ? | 2.2% | 15.8µM* | ? | -3.8%
Cc1nnc(C)n1/N=C/c1c(O)ccc2ccccc12 | -5.4% | -17.0% | -2.0% | -3.9% | -0.9%
CN(C)S(=O)(=O)c1cccc(NC(=S)Nc2cccc3cnccc23)c1 | -23.2% | 2.51µM* | 2.7% | -22.2% | -1.1%
CCOc1ccc(N2C(=O)CC(Sc3nnnn3-c3ccccc3)C2=O)cc1 (stereo unspecified) | -28.4% | 5.9% | 8.0% | 31.6µM* | -4.3%
C/C(=N\NC(=O)c1cc(-c2cccc(OC(C)C)c2)nc2ccccc12)c1cccnc1 | -5.3% | -4.5% | 6.0% | 1.1% | 6.3%
CC1=C(C(=O)Nc2ccccc2)C(c2ccc(Br)cc2)n2nc(CCCO)nc2N1 (stereo unspecified) | 3.9% | / | / | / | /
CCOC(=O)c1ccccc1NC(=O)CSc1ccc(-c2cccs2)nn1 | 0.6% | / | / | / | /
CC(=O)C[C@H]1[C@H](O[C@H]2[C@H](OC(C)C(=O)N[C@@H](C)C(=O)N[C@H](CCC(=O)N[C@@H](CCCCN)C(=O)N[C@H](C)C(=O)O)C(N)=O)[C@@H](NC(=O)O)C(O)O[C@@H]2CO)O[C@H](CO)[C@@H](O)[C@@H]1O (stereo partly specified) | -4.5% | / | / | / | /
O=c1c2ccccc2sn1-c1ccc(Cl)cc1Cl | 17.8µM* | / | / | 44.7µM* | /
COc1cc(C(=O)NCc2nc(-c3ccc(Cl)cc3)no2)cc(OC)c1OC | 1.4% | / | / | / | /
O=S(=O)(c1cccc(-c2n[nH]c(=S)n2C2CCCC2)c1)N1CCOCC1 | 6.31µM* | -2.5% | 7.5%[11.5 µM] | 0.7% | 3.3%
COC(=O)c1ccc2nc(-c3ccc4c(c3)OCO4)cn2c1 | -11.9% | -0.7% | ? | -15.9% | -0.4%
CN1CC[C@@]2(C)c3cc(O)ccc3N(C)C12 (stereo partly specified) | / | 2.81µM* | / | / | /
Cc1ccc(-n2ncc(C(=O)NCc3ccc4c(c3)OCO4)c2C2CCN(C(=O)OC(C)(C)C)CC2)cc1C | 3.0%[15.4 µM] | / | / | / | /
COC(=O)c1nn(-c2ccc3c(c2)CCN3C(C)=O)cc1O | 17.8µM* | / | 10µM* | -7.0% | -9.2%
COc1ccccc1-n1c(-c2cc(-c3ccc(F)cc3)n[nH]2)n[nH]c1=S | ? | 2.1% | -27.7% | 7.6% | -1.0%
O=c1oc2ccccc2c(Nc2cc3ccccc3cc2O)c1[N+](=O)[O-] | -7.5% | 6.29µM* | -2.5% | -17.6% | -1.7%
Cc1oc2c(c1C(=O)O)C(=O)c1ccccc1C2=O | -6.9% | ? | -0.6% | -11.2% | -0.2%
